# Source: PubChem (Broad Institute)
# Only a selection was taken, and hits are over-represented in it overall.
# IDE exosite FP = exo-site inhibitors of human IDE, primary screen, biochemical, fluorescence anisotropy, probe displacement; Insulin-degrading enzyme (Homo sapiens), P14735; purified IDE, FL-6b probe fluorescence polarization; stronger effect = lower value; z-score at 20 µM; 17,000 compounds, 6.3% hits; AID 1259349, 2017;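 active means z-score of -3 or lower, meaning strong loss of probe binding signal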;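 further: His-tagged human IDE residues 42-1019 made in E. coli with 30 nM FL-6b probe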
# Target sequence (P14735 42-1019 limits assumed): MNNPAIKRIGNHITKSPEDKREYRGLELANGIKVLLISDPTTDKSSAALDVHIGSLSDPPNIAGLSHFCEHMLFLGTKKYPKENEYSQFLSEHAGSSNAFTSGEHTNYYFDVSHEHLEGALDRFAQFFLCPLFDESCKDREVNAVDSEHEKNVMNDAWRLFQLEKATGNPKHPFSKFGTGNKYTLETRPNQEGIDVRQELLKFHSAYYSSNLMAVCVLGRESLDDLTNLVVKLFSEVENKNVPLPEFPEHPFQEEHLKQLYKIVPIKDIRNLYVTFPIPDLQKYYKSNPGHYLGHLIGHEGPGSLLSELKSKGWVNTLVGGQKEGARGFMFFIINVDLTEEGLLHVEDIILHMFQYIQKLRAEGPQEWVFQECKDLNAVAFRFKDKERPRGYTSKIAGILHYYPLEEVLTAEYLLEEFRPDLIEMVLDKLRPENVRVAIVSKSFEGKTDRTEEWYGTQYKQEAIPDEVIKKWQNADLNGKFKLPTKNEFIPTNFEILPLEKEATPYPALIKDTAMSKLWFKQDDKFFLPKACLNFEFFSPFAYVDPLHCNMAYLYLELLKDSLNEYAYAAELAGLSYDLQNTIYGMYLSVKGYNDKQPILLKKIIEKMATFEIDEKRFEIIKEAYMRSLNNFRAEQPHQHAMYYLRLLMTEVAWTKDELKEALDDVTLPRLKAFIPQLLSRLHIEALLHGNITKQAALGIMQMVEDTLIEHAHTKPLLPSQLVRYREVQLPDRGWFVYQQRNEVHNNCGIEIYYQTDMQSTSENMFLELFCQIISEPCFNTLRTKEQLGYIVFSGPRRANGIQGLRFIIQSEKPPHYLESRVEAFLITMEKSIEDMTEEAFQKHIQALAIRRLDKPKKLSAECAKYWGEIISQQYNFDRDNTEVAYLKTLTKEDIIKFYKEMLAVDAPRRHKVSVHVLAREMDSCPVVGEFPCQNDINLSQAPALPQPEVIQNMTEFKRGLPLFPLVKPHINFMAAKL
# * marks the source's active call; other numbers are inactive results; ! = not confirmed by another sample.
SMILES,IDE exosite FP
Cc1ccc(-c2ccc([C@@H]3[C@H]4CN(C(=O)c5ccncc5)CCCCN4[C@H]3CO)cc2)cc1,-2.56
O=C(Nc1ccccc1Cl)N1[C@@H]2CNC[C@H]1C2c1ccc(-c2ccccc2)cc1 (stereo not given in full),1.19
CCN1CC(=O)N2[C@H](C1)[C@H](c1ccc(Br)cc1)[C@@H]2CO,0.629
CN(C)CC#Cc1ccc([C@@H]2[C@@H](CO)N3C(=O)CN(C(=O)c4cccc(F)c4)C[C@H]23)cc1,0.407
O=C(c1cnccn1)N1CC(=O)N2[C@H](C1)[C@@H](c1ccc(/C=C/c3ccccc3)cc1)[C@@H]2CO,-1.73
CC(C)NC(=O)N1CCCCN2[C@H](C1)[C@H](c1ccc(Br)cc1)[C@@H]2CO,1.61
COc1cccc(C#Cc2ccc([C@H]3[C@H](CO)N4C(=O)CN(C(=O)C5CC5)C[C@@H]34)cc2)c1,-4.6*
COc1ccccc1-c1ccc([C@@H]2[C@@H](CO)N3CCCCN(C(=O)CN4CCOCC4)C[C@@H]23)cc1,-6.52*
OC[C@H]1[C@@H](c2ccc(-c3cccnc3)cc2)[C@@H]2CN(CC3CC3)CCCCN12,-1.25
COc1cccc(-c2ccc([C@H]3[C@H]4CN(C(=O)C5CCOCC5)CC(=O)N4[C@H]3CO)cc2)c1,-0.851
CC=Cc1ccc2n(c1=O)C[C@@H]1[C@@H](CO)[C@H](C(=O)N3CCOCC3)N(Cc3ccccc3)[C@H]21 (mixture of isomers),0.672
O=C(c1ccccn1)N1CC(=O)N2[C@H](C1)[C@@H](c1ccc(C#CCc3ccccc3)cc1)[C@@H]2CO,0.383
OC[C@@H]1[C@@H](c2ccc(/C=C/c3ccccc3)cc2)[C@@H]2CN(Cc3cccnc3)CCCCN12,-0.943
O=C(c1ccc(F)cc1)N1CC(=O)N2[C@H](CO)[C@@H](c3ccc(-c4ccccc4F)cc3)[C@H]2C1,0.687
COc1ccc(NC(=O)N2CCCCN3[C@H](CO)[C@@H](c4ccc(-c5ccccc5C)cc4)[C@@H]3C2)cc1,0.547
CC(=O)N1CCCCN2[C@@H](CO)[C@H](c3ccc(-c4cccc(C(=O)N(C)C)c4)cc3)[C@@H]2C1,4.59
N#C[C@H]1[C@@H](c2ccc(/C=C/c3ccccc3)cc2)[C@@H](CO)N1C(=O)C1CC1,-0.147
CC(C)CN(C[C@H]1N[C@H](CO)[C@H]1c1ccccc1)C(=O)CN(C)C,0.748
COc1ccccc1-c1ccc([C@H]2[C@H]3CN(Cc4ccncc4)CCCCN3[C@H]2CO)cc1,-4.73*
O=C(c1ccccc1)N1CC(=O)N2[C@H](C1)[C@@H](c1ccc(C#Cc3ccccc3)cc1)[C@@H]2CO,0.436
CC(C)NC(=O)N1CCCCN2[C@H](CO)[C@H](c3ccc(C4=CCCC4)cc3)[C@@H]2C1,2.9
Cc1ccccc1-c1ccc([C@H]2[C@H]3CN(C(=O)CN4CCOCC4)CCCCN3[C@H]2CO)cc1,-2.21
OC[C@H]1N[C@@H](CNCC2CCC2)[C@@H]1c1ccc(C2=CCCCC2)cc1,-0.194
Cc1cccc(-c2ccc([C@H]3[C@H](CO)N4CCCCN(C(=O)NC(C)C)C[C@@H]34)cc2)c1,-13.7*
COc1cccc(-c2ccc([C@H]3[C@H](CO)N4C(=O)CN(C(=O)C5CCOCC5)C[C@@H]34)cc2)c1,-1.85
SMILES,IDE exosite FP
OC[C@H]1[C@@H](c2ccc(-c3ccccc3)cc2)[C@H]2CN(CCC(F)(F)F)CCCCN21,1.79
O=C(Nc1ccccc1F)N1[C@@H]2CNC[C@H]1C2c1ccc(-c2cccnc2)cc1 (stereo not given in full),-3.26*!
Cc1cccc(-c2ccc([C@@H]3[C@@H](CO)N4CCCCN(CCC(F)(F)F)C[C@H]34)cc2)c1,-2.9
COc1ccc(C#Cc2ccc([C@H]3[C@H](CO)N4C(=O)CN(C(=O)c5ccccc5)C[C@@H]34)cc2)cc1,1.89
Cc1ccc(-c2ccc([C@H]3[C@H]4CN(C(=O)c5ccncc5)CC(=O)N4[C@H]3CO)cc2)cc1,0.401
O=C(NC1CCCC1)N1CCCCN2[C@H](CO)[C@H](c3ccc(-c4ccncc4)cc3)[C@H]2C1,4.53
N#Cc1cccc(-c2ccc3c(c2)[C@H]2[C@H](CCN2S(=O)(=O)c2ccc(F)cc2)[C@H](CO)N3)c1,-0.0272
O=C(NC1CCCC1)N1CC(=O)N2[C@H](C1)[C@H](c1ccc(-c3ccc(F)cc3)cc1)[C@@H]2CO,2.09
O=C(c1ccccc1F)N1CC(=O)N2[C@H](C1)[C@@H](c1ccc(-c3ccccc3)cc1)[C@@H]2CO,-3.25*
O=S(=O)(Cc1ccccc1)N1CCCCN2[C@H](CO)[C@H](c3ccc(C#Cc4ccccc4)cc3)[C@@H]2C1,3.66
COc1cccc(-c2ccc([C@H]3[C@@H](CO)N4C(=O)CN(C(=O)C5CCOCC5)C[C@H]34)cc2)c1,-8.69*
Cc1cccc(-c2ccc(C3[C@@H]4CN(C(=O)C5CCOCC5)C[C@H]3N4)cc2)c1 (stereo not given in full),-5.14*
CCCNC(=O)N1[C@H](C#N)[C@@H](c2ccc(/C=C/c3ccccc3)cc2)[C@H]1CO,0.864
CCCNC(=O)N1[C@H](CO)[C@H](c2ccc(C#CC3CC3)cc2)[C@H]1CNC,0.686
Cc1ccc(-c2ccc([C@@H]3[C@H](CO)N4CCCCN(S(=O)(=O)c5ccccc5C)C[C@@H]34)cc2)cc1,0.796
C/C=C/c1ccc([C@H]2[C@@H](CNC(=O)CC3CC3)N(C(C)=O)[C@H]2CO)cc1,2.3
Cc1cccc(-c2ccc([C@@H]3[C@H](CO)N4C(=O)CN(C(=O)c5ccccc5)C[C@@H]34)cc2)c1,-4.62*
N#C[C@@H]1[C@@H](c2ccc(C#Cc3ccc(F)cc3)cc2)[C@H](CO)N1C(=O)C1CCCC1,5.4
O=C1CN(Cc2ccc(F)cc2)C[C@H]2[C@@H](c3ccc(-c4ccccc4F)cc3)[C@H](CO)N12,-1.2
CCCNC(=O)N1[C@H](CO)[C@@H](c2ccccc2)[C@@H]1C#N,2.16
O=C(Nc1ccccc1F)N1CC(=O)N2[C@H](CO)[C@@H](c3ccc(-c4ccccc4)cc3)[C@H]2C1,-1.41
COc1ccccc1NC(=O)N1CC(=O)N2[C@H](C1)[C@H](c1ccc(-c3ccc(C)cc3)cc1)[C@@H]2CO,0.681
OC[C@@H]1[C@@H](c2ccc(/C=C/c3ccccc3)cc2)[C@H]2CN(Cc3cccnc3)CCCCN12,-5.22*
C/C=C/c1ccc([C@H]2[C@H](CO)N3C(=O)CN(C(=O)c4cccc(F)c4)C[C@@H]23)cc1,0.741
O=C(C[C@@H]1CC[C@H]2[C@@H](COC[C@H](O)CN2C(=O)Cc2ccccc2)O1)NC1Cc2ccccc2C1,-0.313
CS(=O)(=O)N1CCCCN2[C@H](C1)[C@@H](c1ccc(-c3cccc(C#N)c3)cc1)[C@@H]2CO,1.69
CCS(=O)(=O)N1[C@H](C#N)[C@@H](c2ccc(C3=CCCCC3)cc2)[C@H]1CO,2.99
Cc1cccc(-c2ccc([C@H]3[C@@H](CO)N4CCCCN(CCC(F)(F)F)C[C@H]34)cc2)c1,-3.62*
Cc1ccc(OC(=O)N(C)C[C@@H]2OCc3ccccc3-c3ccccc3C(=O)N([C@H](C)CO)C[C@@H]2C)cc1,-0.508
